This passage reports outcome and AC50 results from PubChem BioAssay (EPA / NIEHS).

Active and inactive are the calls of the source. How the source made its calls: active means hit-call score of the fitted dose curve at least 0.9, where 1 is the maximum; inactive means score below 0.9.

Read-out in the test: Urokinase-type plasminogen activator receptor (uPAR), PLAUR (gene 5329)
The test can be described thus: BSK_BE3C_uPAR: BioMAP Diversity Plus: BE3C Assay for Urokinase-type plasminogen activator receptor (uPAR) Biomarker Activity (AID 2283039).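 On outcome: cells exposed to compound for one day before measurement.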 The conditions noted are these: primary human bronchial epithelial cells; actives raise or lower the signal. How it is done: BSK_BE3C is a cell-based, multiplexed-readout assay that uses bronchial epithelial cell, a human lung primary cell, with measurements taken at 24 hours after chemical dosing in a 96-well plate.BSK_BE3CAR is an assay component measured in the BSK_BE3C assay. It measures uPAR antibody related to regulation of gene expression using ELISA technology.Data from the assay component BSK_BE3CAR was analyzed into 1 assay endpoint. This assay endpoint, BSK_BE3CAR, was analyzed with bidirectional fitting relative to DMSO as the negative control and baseline of activity. Using a type of binding reporter, gain or loss-of-signal activity can be used to understand changes in the signaling as they relate to the gene PLAUR. Furthermore, this assay endpoint can be referred to as a primary readout, because this assay has produced multiple assay endpoints where this one serves a signaling function. To generalize the intended target to other relatable targets, this assay endpoint is annotated to the cytokine intended target family, where the subfamily is plasmogen activator.
The levels of cell surface (or secreted, indicated by the prefix "s") biomarker endpoints were measured by ELISA. Overt cytotoxicity to cells in confluent adherent cultures (all systems other than the BT system) was assessed by measuring total protein levels using sulforhodamine B (SRB) staining in parallel cultures at the time of biomarker measurements, indicated as SRB endpoints. For proliferation assays for adherent cell types, individual cell types are cultured at sub-confluence and relative cell numbers quantified by SRB staining at time points optimized for each system (48 h: 3C and CASM3C systems; 72 h: BT and HDF3CGF systems; 96 h: SAg system). SRB was performed by staining cells with 0.1% SRB after fixation with 10% TCA and reading wells at 560 nm.Viability and proliferation of PBMC (T cells) was quantified by Alamar Blue reduction for the SAg and BT systems. For PBMC viability (referred to as PBMC Cytotoxicity within the assay endpoint names), cells were plated (75,000/well in a 96-well plate) and then chemical samples added for 1 h before addition of activators, SEB and TSST-1 (20 ng/mL final concentration each). Cells were incubated for 90 h. Then, Alamar Blue (20 uL/well) (Invitrogen, Cat DAL1100) was added for 6 h, and the plates were read with a fluorescence microplate reader at 546/580 nm (excitation/emission). For PBMC proliferation, cells were plated and activated as above but incubated for only 16 h prior to addition of Alamar Blue. Plates were read after 6 h.
Turning to `COP(=O)(OC)SCn1c(=O)oc2cc(Cl)cnc21`, the result was inactive.

For `CC1=NNC(=O)N(/N=C/c2cccnc2)C1`, the outcome was inactive.

With `CC(COc1ccc(Oc2ccccc2)cc1)Oc1ccccn1` (stereo not given), the outcome was inactive. For the molecule `C#CCC1=C(C)C(OC(=O)C2C(C=C(C)C)C2(C)C)CC1=O` (stereo not given), the outcome was inactive. On the same count and under the same terms, to `Cc1nn(-c2cc(NS(C)(=O)=O)c(Cl)cc2Cl)c(=O)n1C(F)F` belongs “inactive”; to `CCC(=O)Nc1ccc(Cl)c(Cl)c1`, “inactive”. What is called AC50 is the midpoint of the concentration-response curve, whichever way the signal moves. In the case of `CCCCOC(=O)[C@@H](C)Oc1ccc(Oc2ccc(C#N)cc2F)cc1`, the AC50 was 0.811 µM (active). Consider `CCc1cnc(C2=NC(C)(C(C)C)C(=O)N2)c(C(=O)O)c1` (stereo not given), for which the outcome was inactive. Turning to `FC(F)C(F)(F)OCC(Cn1cncn1)c1ccc(Cl)cc1Cl` (stereo not given), the result was inactive. Turning to `CNC(=O)Oc1cccc2c1OC(C)(C)O2`, the result was inactive. As for `CCOP(=S)(OCC)Oc1ccc2c(C)c(Cl)c(=O)oc2c1`, the result was inactive. Regarding `Cc1ccn2nc(S(=O)(=O)Nc3c(F)cccc3F)nc2n1`, the outcome was inactive. Turning to `CCOC(=O)COc1cc(-c2nn(C)c(OC(F)F)c2Cl)c(F)cc1Cl`, the result was inactive. Consider `Nc1nc(N)nc(NC2CC2)n1`, for which the result was inactive. With `CCOP(=S)(OCC)OC(Cl)C(Cl)(Cl)Cl` (stereo not given), the result was inactive.

`Nc1c(Cl)cc([N+](=O)[O-])cc1Cl`: the outcome was inactive. For `COc1cccc(C(=O)NN(C(=O)c2cc(C)cc(C)c2)C(C)(C)C)c1C`, the outcome was inactive.

`C#CC(C)(C)NC(=O)c1cc(Cl)cc(Cl)c1`: the result was inactive. As for `C[N+]1(C)CCCCC1`, the result was inactive. On the same count and under the same terms, the same measure for `CCOP(=S)(OCC)SCCSCC`: “inactive”; for `CCC(CC)Nc1c([N+](=O)[O-])cc(C)c(C)c1[N+](=O)[O-]`: “inactive”.

For `CCCCN(CC)c1c([N+](=O)[O-])cc(C(F)(F)F)cc1[N+](=O)[O-]`, the outcome was inactive. Take `CSc1nc(NC(C)C)nc(NC(C)C)n1`: the outcome was inactive. With `COc1cc(OC)nc(Sc2cccc(Cl)c2C(=O)O)n1`, the result was inactive. As for `CN1COCN(Cc2cnc(Cl)s2)C1=N[N+](=O)[O-]`, the result was inactive. Take `COP(=O)(OC)OC(Br)C(Cl)(Cl)Br` (stereo not given): the AC50 is 36.6 µM (active).

Take `C[Si](Cn1cncn1)(c1ccc(F)cc1)c1ccc(F)cc1`: the outcome was inactive. Regarding `CSc1nnc(C(C)(C)C)c(=O)n1N`, the outcome was inactive. Regarding `S=C1NCCN1`, the AC50 is 0.397 µM (active). As for `COc1ccc(C(=CC(=O)N2CCOCC2)c2ccc(Cl)cc2)cc1OC`, the outcome was inactive.

`CCC(=NOC/C=C/Cl)C1=C(O)CC(C2CCOCC2)CC1=O` (stereo not given): the result was inactive.

Take `O=c1ccc(=O)[nH][nH]1`: the result was inactive. With `C=C(C)[C@H]1Cc2c(ccc3c2O[C@@H]2COc4cc(OC)c(OC)cc4[C@@H]2C3=O)O1`, the result was inactive. As for `CC(C)[C@H](C(=O)O[C@H](C#N)c1cccc(Oc2ccccc2)c1)c1ccc(Cl)cc1`, the AC50 was 5.23 µM (active). Take `CCOP(=O)(SC(C)CC)N1CCSC1=O` (stereo not given): the outcome was inactive. Take `Cc1cc(C2CC2)nc(Nc2ccccc2)n1`: the outcome was inactive. Regarding `CCOP(=S)(OCC)Oc1ccc([N+](=O)[O-])cc1`, the result was inactive. For the molecule `CCCSP(=O)(OCC)SCCC`, the outcome was inactive. Take `CCCOc1nn(C(=O)NS(=O)(=O)c2ccccc2C(=O)OC)c(=O)n1C`: the AC50 is 1.32 µM (active). The same measure, in the same setting: the same measure for `CCOP(=O)(NC(C)C)Oc1ccc(SC)c(C)c1` (stereo not given): 5.54 µM (active).
